# Screening data: PubChem BioAssay, National Center for Advancing Translational Sciences (NCATS)
# Rows were chosen to be rich in hits. Some 7.5% of all compounds tested hit in one or more screens of this group.
# FLuc modulator = counter-screen for miR-21 project: firefly luciferase inhibitors or activators | P08659 | purified FLuc, Km substrates, luminescence inhibition | Potency, µM (titrated, usually from 57.5 µM), for inactives: at the highest dose activity change, negative = inhibition, usual class: inhibitors | actives 6.9% (n = 360,000) | AID 588342;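 further: plate controls were vehicle for no effect and reference inhibitor for full effect; nearly all actives have a fitted effect of over 55% in size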
# Target sequence (P08659 whole entry, looked up): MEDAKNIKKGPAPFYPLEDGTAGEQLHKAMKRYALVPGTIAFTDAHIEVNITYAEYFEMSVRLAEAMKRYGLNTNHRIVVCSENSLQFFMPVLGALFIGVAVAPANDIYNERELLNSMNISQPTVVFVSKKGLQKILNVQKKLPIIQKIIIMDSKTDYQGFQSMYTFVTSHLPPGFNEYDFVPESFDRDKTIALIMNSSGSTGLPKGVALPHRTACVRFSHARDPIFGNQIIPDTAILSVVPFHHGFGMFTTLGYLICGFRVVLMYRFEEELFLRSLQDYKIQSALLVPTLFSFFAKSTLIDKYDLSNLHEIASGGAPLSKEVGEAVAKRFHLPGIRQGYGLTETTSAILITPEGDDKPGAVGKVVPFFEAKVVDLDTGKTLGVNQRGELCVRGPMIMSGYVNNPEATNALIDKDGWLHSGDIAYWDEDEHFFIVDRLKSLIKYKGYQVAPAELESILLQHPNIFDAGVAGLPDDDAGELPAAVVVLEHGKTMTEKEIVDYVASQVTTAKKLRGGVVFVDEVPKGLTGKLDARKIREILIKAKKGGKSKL
#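 Purified P. pyralis luciferase (10nM final) with 10uM D-luciferin and 10uM ATP (Km levels) in 50mM Tris acetate pH 7.5, 10mM Mg acetate, 0.01% Tween-20, 0.05% BSA; qHTS 6-point titration, ~60 µM downward; luminescence read.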
# Rab9 promoter act = activators of Rab9 promoter. Huh7 Rab9 promoter-luciferase reporter, luminescence, 24 h. Potency, µM (top dose mostly 9.22 µM), without a hit: at the top dose activation, negative = inhibition, usual class: activators. actives 2.8% (n = 320,000); further: % of control where 0% means no effect; nearly all actives have a fitted effect of over 60% in size
#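 Cell-based reporter: Huh7 stable for Rab9 promoter-driven luciferase, plated in reduced-serum medium with 10% FBS at 1500 cells/well, compound-treated 24 h at 37 °C, luminescence read after 10 min reagent.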
# KinaseGlo FLuc = Kinase-Glo luciferase inhibition (counter-screen) | Q27757 | Kinase-Glo luciferase, ATP luminescence, 8 min | actives 0.28% (n = 200,000) | Potency, µM (highest dose often 38.3 µM), for inactives: at the top dose activity change, negative = inhibition, actives largely listed as inhibitors; further: on the % scale 0 is the no-effect control and ±100 the full control effect; nearly all actives have a fitted effect of over 60% in size
#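 Inhibition of Kinase-Glo luciferase light generation was assessed at 10 uM ATP in pH 7.2 imidazole buffer, with luminescence measured after eight minutes at ambient temperature.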
# SMN2 splice enh = enhancers of SMN2 splice variant expression; Potency, µM (series often up to 46.1 µM), for the others: at the top dose activity change, positive = activation, most hits filed as activators; AID 1458; actives 2.8% (n = 210,000); HEK293 SMN2-luciferase splicing reporter, luminescence, 30-36 h; further: % of control where 0% means no effect; nearly all actives have a fitted effect of over 55% in size
#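 HEK293 cells carry an SMN2 […]–luciferase reporter in which exon 7 inclusion puts luciferase in frame. Cells were plated 10-12 h before compound addition, then incubated 30-36 h at 37C. ONE-Glo luminescence was read; sodium butyrate at 4.5 mM final served as control.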
# ELG1 genotox = induces genotoxicity in HEK293T cells with luciferase-tagged ELG1; actives 1.3% (n = 330,000); AID 504466; HEK293T ELG1-luciferase reporter, luminescence, 16 h; Potency, µM (doses to about 46 µM), for the others: at the highest dose activity change, positive = activation, usual class: activators; further: % of control where 0% means no effect; nearly all actives have a fitted effect of over 60% in size
#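 Cells (2,000/well) expressing the ELG1-luciferase fusion are dosed by pin tool and kept 16 hr at 37 °C, 5% CO2. Signal comes from ONE-Glo luciferase reagent after 30 min at room temperature.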
# NPC1 prom act = activators of NPC1 promoter; Huh7 NPC1 promoter luciferase reporter, 24 h; Potency, µM (doses to about 9.22 µM), for inactives: at the top dose activation, usual class: activators; actives 2.4% (n = 320,000); AID 485313; further: % of control where 0% means no effect; nearly all actives have a fitted effect of over 60% in size
#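 Luminescence read-out of NPC1 promoter-driven luciferase in stably transfected Huh7 cells; compounds delivered in DMSO and left 24 h at 37C, 5% CO2, qHTS titration format.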
# An asterisk follows results filed as active; ? = inconclusive; nt = no result shown; [ ] = another dose, or the depositor's remark. The call rests on the fitted dose curve; in most records, active means well fitted curve in the direction sought with a large enough effect; inconclusive means small, poorly fitted or top-dose-only effect, or another doubt; inactive means no such curve, though single readings can be large; an effect the other way counts as inactive or inconclusive. Potency means the concentration at half of the fitted maximal effect.
SMILES,FLuc modulator,Rab9 promoter act,KinaseGlo FLuc,SMN2 splice enh,ELG1 genotox,NPC1 prom act
O=C(Oc1ccc(Cl)c2ccccc12)N1CCCCC1,16.9µM*,5.1%,16.0%,1.9%,?,11.8%
O=C(Oc1ccc2ccccc2c1Cl)N1CCCC1,12µM*,2µM*,-2.6%,12.6µM*,2.06µM*,2.82µM*
CN(C)C(=O)Oc1ccc(Cl)c2ccccc12,7.6%[2.3 µM],?,-0.9%,9.2%,2.3%,4.47µM*
C=CCNC(=S)Nc1ccc(OC(=O)Nc2ccc(Cl)c(Cl)c2)cc1,-17.0%,-3.3%,nt,nt,-10.1%,-7.1%
COc1ccc(C2CC(c3c(O)n(CCc4ccccc4)c(=O)[nH]c3=O)=NN2)cc1OC (stereo not given),19µM*,-6.9%,nt,nt,-6.9%,-1.4%
Cc1ccc(N2C(=O)NC(=O)/C(=C/c3ccc(-c4ccc(C(=O)O)c(Cl)c4)o3)C2=O)cc1,10.7µM*,-2.3%,-1.5%,5.8%,-11.0%,-2.6%
Cc1cc(/C=C2\C(=O)NC(=O)N(c3cccc(F)c3)C2=O)c(C)n1-c1ccc(C(=O)O)c(Cl)c1,-17.8%,-0.1%,nt,nt,-1.8%,-1.0%
Cc1c([C@@H](C)C2NC[C@H](C)C[C@@H]2O)ccc2c1C[C@@H]1[C@H]2CC=C2C[C@@H](O)CC[C@@]21C (stereo not given in full),nt,nt,-3.5%[7.66 µM],-25.7%[9.22 µM],nt,nt
Cc1ccc(NC(=O)N(Cc2ccc3c(c2)OCO3)C2CCN(Cc3ccccc3)CC2)cc1C,-5.8%,nt,nt,nt,nt,nt
O=C(Oc1c(Cl)cc(Cl)c2ccccc12)N1CCCCC1,?,0.1%,-1.5%,-12.6%,?,6.5%
O=C(CSCc1ccccc1)Nc1ccc2c(c1)OCO2,15.1µM*,3.16µM*,0.3%,11.1%,?,?
CCc1ccc(NC(=O)c2cccn(Cc3cccc([N+](=O)[O-])c3)c2=O)cc1,9.53µM*,nt,nt,nt,nt,nt
[O-][Cl+2]([O-])O,nt,nt,nt,4.6%,nt,nt
CN(C(=O)Oc1ccc(Cl)c2cccnc12)c1ccccc1,-8.1%,-1.3%,-5.0%,-16.1%,-2.9%,-2.1%
N[C@@H](CSC1c2ccccc2-c2ccccc21)C(=O)O,nt,nt,-4.2%[7.66 µM],-2.7%[9.22 µM],nt,nt
CNc1ccc2oc(C[C@@H]3OC4(CC[C@@H]3C)O[C@H]([C@@H](C)C(=O)c3ccc[nH]3)[C@H](C)C[C@H]4C)nc2c1C(=O)O (stereo not given in full),nt,nt,nt,-104.4%,nt,nt
NC(N)=NCCN=C(N)N,nt,nt,-1.4%[7.66 µM],-1.9%[9.22 µM],nt,nt
COc1ccc(CCn2c(O)c(C=NCc3cccnc3)c(=O)[nH]c2=O)cc1OC,1.9%,0.2%,1.6%,-11.2%,1.2%,1.2%
O=C(NCP(=O)(O)O)c1cccnc1,nt,nt,-4.0%[7.66 µM],-2.8%[9.22 µM],nt,nt
CCCOC(=O)c1ccc(OC(=O)c2ccco2)cc1,?,-0.8%,-6.8%,4.1%,2.0%,0.3%
CCN(CC)C(=O)Oc1ccc2ccccc2c1Cl,16.9µM*,28.3%,-1.3%,?,13.3%,15.6%
O=C(Nc1ccc2c(c1)OCCO2)c1cccn(Cc2cccc(F)c2)c1=O,21.3µM*,nt,nt,nt,nt,nt
CN(C)C(=O)Oc1ccc2ccccc2c1Cl,?,14.5%,-1.4%,-24.3%,?,13.7%
O=C(Nc1ccc(Cl)c(Cl)c1)c1ccco1,21.3µM*,?,nt,nt,?,?
O=C(/C=C/c1c[nH]c2ccccc12)c1c(O)n(CCc2ccccc2)c(=O)[nH]c1=O,13.5µM*,-2.6%,nt,nt,-0.5%,-1.5%
[CH3][Hg][Cl],nt,nt,nt,-6.2%,nt,nt
CC(=O)Oc1c2c(c(CC=C(C)C)c3c1C(=O)C1=CC4CC5C(C)(C)OC(C/C=C(\C)C(=O)O)(C4=O)[C@]15O3)OC(C)(CCC=C(C)C)C=C2 (stereo not given in full),nt,nt,0.3%,-94.8%,nt,nt
O=C(c1ccccc1)[C@H]1[C@H](c2ccccc2[N+](=O)[O-])N1C1CCCCC1 (stereo not given in full),nt,nt,-3.1%[7.66 µM],1.5%[9.22 µM],nt,nt
O=C(Oc1ccccc1)c1cc2ccccc2o1,9.53µM*,0.1%,-3.9%,1.1%,1.4%,0.0%
